High-throughput results from PubChem.
Shown are actives, neighbours in structure and some others; about 12% of the full set was active somewhere.
PLK1 PBD block – PLK1 (human) polo-box domain binding inhibition; P53350; Plk1 PBD binding of FITC phosphopeptide, fluorescence polarization; Potency, µM, inactives show max response, negative = inhibition, actives largely listed as inhibitors; actives 2.8% (n = 360,000); AID 720504; also: potency is read from the fitted curve at half-maximal effect; series mostly up to about 57 µM; % is scaled to controls: 0 for no effect and ±100 for the full control effect; nearly all actives have a fitted effect of over 65% in size
JMJD2A Tudor – inhibitors of human JMJD2A Tudor domain. O75164. Potency, µM (top dose mostly 114 µM), for the others: at the top dose activity change, negative = inhibition, most hits filed as inhibitors. AlphaScreen JMJD2A-Tudor / H3K4me3 peptide binding. actives 4.4% (n = 390,000); also: potency is read from the fitted curve at half-maximal effect; % is scaled to controls: 0 for no effect and ±100 for the full control effect; nearly all actives have a fitted effect of over 50% in size
Target sequence (O75164 whole entry, looked up, the tested form may be a part): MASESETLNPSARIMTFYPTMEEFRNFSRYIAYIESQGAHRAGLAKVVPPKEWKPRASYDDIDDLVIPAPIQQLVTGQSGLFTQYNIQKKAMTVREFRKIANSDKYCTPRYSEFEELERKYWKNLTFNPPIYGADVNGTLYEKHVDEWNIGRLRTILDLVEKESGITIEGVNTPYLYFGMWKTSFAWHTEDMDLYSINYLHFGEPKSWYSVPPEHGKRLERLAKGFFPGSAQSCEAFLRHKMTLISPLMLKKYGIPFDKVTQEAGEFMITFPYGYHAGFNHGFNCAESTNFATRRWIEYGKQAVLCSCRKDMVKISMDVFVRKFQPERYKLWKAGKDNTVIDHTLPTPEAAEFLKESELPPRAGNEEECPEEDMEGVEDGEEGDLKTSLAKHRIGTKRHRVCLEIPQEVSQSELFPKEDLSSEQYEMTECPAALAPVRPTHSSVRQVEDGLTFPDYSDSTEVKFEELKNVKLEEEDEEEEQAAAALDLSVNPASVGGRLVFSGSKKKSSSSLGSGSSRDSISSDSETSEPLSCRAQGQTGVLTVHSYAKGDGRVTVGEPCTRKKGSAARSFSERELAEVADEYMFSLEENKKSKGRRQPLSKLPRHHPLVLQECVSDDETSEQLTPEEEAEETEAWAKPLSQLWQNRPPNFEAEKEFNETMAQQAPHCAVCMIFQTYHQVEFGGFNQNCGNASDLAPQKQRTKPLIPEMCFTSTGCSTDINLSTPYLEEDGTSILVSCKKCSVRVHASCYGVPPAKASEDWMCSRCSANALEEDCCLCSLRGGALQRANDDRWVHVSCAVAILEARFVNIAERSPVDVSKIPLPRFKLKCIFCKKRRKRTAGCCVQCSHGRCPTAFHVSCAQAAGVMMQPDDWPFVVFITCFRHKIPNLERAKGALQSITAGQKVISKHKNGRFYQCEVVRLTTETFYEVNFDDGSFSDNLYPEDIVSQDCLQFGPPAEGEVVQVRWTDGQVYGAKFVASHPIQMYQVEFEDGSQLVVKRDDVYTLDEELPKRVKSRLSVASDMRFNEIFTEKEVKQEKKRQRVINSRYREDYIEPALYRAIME
G9a inh – inhibitors of human histone lysine methyltransferase G9a; G9a H3K9 monomethylation, AlphaScreen, 2 h; AID 504332; Potency, µM (series often up to 102 µM), for inactives: at the highest dose activity, negative = inhibition, actives largely listed as inhibitors; actives 8.8% (n = 350,000); Q96KQ7; also: potency is read from the fitted curve at half-maximal effect; % is scaled to controls: 0 for no effect and ±100 for the full control effect; nearly all actives have a fitted effect of over 75% in size
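Chemiluminescent proximity detection of H3K9 monomethylation, read after 10 min bead incubation in the dark. Reaction: 20 nM G9a, 500 nM biotin-H3K9 peptide, 20 uM SAM cofactor, 2 h, room temperature, following 15 min enzyme-compound preincubation.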
BAZ2B block – blocks human BAZ2B. actives 4.4% (n = 360,000). AlphaScreen BAZ2B-H3K14Ac peptide displacement. AID 504333. Potency, µM (titrated, usually from 114 µM), for inactives: at the highest dose activity change, negative = inhibition, usual class: inhibitors; also: potency is read from the fitted curve at half-maximal effect; % is scaled to controls: 0 for no effect and ±100 for the full control effect; nearly all actives have a fitted effect of over 60% in size
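BAZ2B 50 nM plus b-H3(5-23)K14Ac 50 nM, PBS pH 7.4/0.01% Tween-20, 30 min RT; compound added (max 110 uM), 30 min RT; streptavidin donor/Ni-chelate acceptor beads 10 ug/mL final, 20 min dark; AlphaScreen read.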
PI5P4K alpha inh – inhibitors of human PI5P4K alpha; P48426; PI5P4Kalpha enzyme, ADP-Glo luminescence, 60 min; hits give low values; max response, %; actives 1.2% (n = 330,000); AID 652105; active = max response of -50% or lower; inconclusive = between -30% and -50%; inactive = -30% or higher; also: value at the top dose of about 77 µM; % is scaled to controls: 0 for no effect and ±100 for the full control effect
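qHTS, 1536-well: enzyme/substrate mix, compound by pin tool, 5 microM ATP final; RT 60 min; ADP-Glo reagents 1 (45 min) then 2 (30 min); luminescence.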
HP1b chromo inh – HP1-beta chromodomain-methylated histone interaction inhibition; AlphaScreen HP1-beta / biotin-H3K9me3 peptide binding; Potency, µM (highest dose often 114 µM), without a hit: at the highest dose activity change, negative = inhibition, usual class: inhibitors; actives 0.56% (n = 390,000); AID 540317; also: potency is read from the fitted curve at half-maximal effect; nearly all actives have a fitted effect of over 70% in size
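AlphaScreen: HP1-beta (50 nM) preformed 30 min with biotin-H3(1-18)K9me3 peptide (50 nM) in PBS pH 7.4, 0.01% Tween-20. Compound added for 30 min at RT, then streptavidin donor/nickel chelate acceptor beads (10 ug/mL) for 30 min.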
Starred values were filed as active, the others as inactive; ? = inconclusive; nt = no result shown; ! = not active in a repeat; [ ] = another dose, or the depositor's remark. Unless noted, calls follow the shape of the dose curve; as a rule, active = well fitted curve in the direction sought with a large enough effect; inconclusive = small, poorly fitted or top-dose-only effect, or another doubt; inactive = no such curve, though single readings can be large; an effect the other way counts as inactive or inconclusive.

SMILES	PLK1 PBD block	JMJD2A Tudor	G9a inh	BAZ2B block	PI5P4K alpha inh	HP1b chromo inh
CCOc1ccc([N+](=O)[O-])cc1CNCCc1ccccc1	5.3%	-9.0%	2.9%	-14.7%	-6.6	32.3%
CCOC(=O)[C@]12Cc3cc4ccccc4cc3[C@H]1N(Cc1ccccc1)C(=O)c1cc(OC)ccc12	10.6µM*	nt	nt	nt	-2.4	nt
CC(n1cc(C[C@H](N)C(=O)O)c2ccccc21)n1cc(C[C@H](N)C(=O)O)c2ccccc21	nt	nt	4.8%[59 µM]	nt	nt	nt
COc1ccc(C=C2C(=O)NC(=S)NC2=O)cc1	9.47µM*	89.1µM*	nt	nt	-64.4*	?
COC(=O)[C@@]1(Cc2ccccc2)[C@H]2C(=O)N(Cc3ccccc3)C(=O)[C@H]2[C@H]2CN=C(SCc3ccc(C#N)cc3)N21	-9.6%	-28.3%	nt	nt	-0.2	65.2%
CC1(C)CC(=O)C2=C(C1)OC(N)=C([N+](=O)[O-])C2c1ccc(C#N)s1 (stereo unspecified)	?	-14.7%	-9.0%[12.7 µM]	?	-29.8	10.5%
CCN1C(=O)NC(=O)/C(=C\c2cn(CC(=O)N3CCCCC3)c3ccccc23)C1=O	?	1.1%	-11.3%	3.8%	-14.7	30.5%
O=C(O)c1ccc2c(c1)C1C(Cl)C(Sc3ccccc3[N+](=O)[O-])CC1C(c1cccc([N+](=O)[O-])c1)N2 (stereo unspecified)	18.9µM*	-21.8%[11.4 µM]	20µM*	17.8µM*	?	39.8µM*
O=C(O)CCCC[C@H]1SC[C@H]2NC(=O)N[C@@H]21	nt	nt	0.398µM*	nt	nt	nt
CN1C(=O)C(=Cc2ccc(N3CCOCC3)o2)C(=O)N(C)C1=O	106.3%	-0.3%	?	-26.9%	-3.6	16.1%
O=C1NC(=O)N(c2ccc3c(c2)OCO3)C(=O)/C1=C\c1ccc(N2CCCCC2)o1	78.7%	-11.7%	-11.8%[59 µM]	-27.7%	-4.5	24.2%
NC(=O)c1cccn(Cc2ccc(C(F)(F)F)cc2)c1=O	-17.4%	-14.3%[11.4 µM]	12.4%	-3.9%	12.5	61.9%
CN(C)c1ccc(C=C(C#N)C#N)cc1	-15.8%	-17.9%	6.9%[59 µM]	-21.2%	-0.8	27.6%
CC[C@H]1CN2CC[C@@H]1C[C@H]2[C@@H](O)c1ccnc2ccc(OC)cc12	nt	nt	6.2%[21.5 µM]	nt	nt	nt
Fc1ccc(CCNCc2ccc(Cl)c(Cl)c2)cc1	-6.1%	7.4%	3.6%[12.7 µM]	16.7%[57.1 µM]	nt	38.5%
CCCCn1nnnc1C(CC)N1CCC2(CC1)C(=O)NCN2c1ccccc1 (stereo unspecified)	-3.2%	nt	nt	nt	2.2	nt
CN1C2CCC1CC(OC(c1ccc(F)cc1)c1ccc(F)cc1)C2 (stereo unspecified)	nt	nt	12.0%[59 µM]	nt	nt	nt
CCN1CCN(C(=O)Cc2c(C)n(C(=O)c3ccc(Cl)cc3)c3ccc(OC)cc23)CC1	-10.9%	-35.2%	50.1µM*	70.8µM*	-3.3	28.0%
C/C(CC(c1ccccc1)c1c(O)c2ccccc2oc1=O)=N\NC(N)=S (stereo unspecified)	-13.6%	1.26µM*	?	1.8%	-8.7	-19.5%
O=C1/C(=C/c2ccccc2Cl)N2CCC1CC2	21.2µM*	-0.7%[11.4 µM]	-20.3%	-9.5%	-2.2	6.2%
O=C(Nc1ccc2oc(-c3cccnc3)nc2c1)c1ccc(-c2cccc(Cl)c2)o1	nt	79.4µM*	?	56.2µM*	nt	?
COc1cccc(NC(=O)Cn2c(-c3nonc3N)nc3ccccc32)c1	nt	-5.9%	-1.5%[59 µM]	1.1%	nt	42.5%
O=C1/C(=C/c2ccncc2)N2CCC1CC2	0.6%	1.4%	-5.4%[59 µM]	-18.4%	0.8	49.5%
CCOC(=O)Cn1c(=O)oc2cc(S(=O)(=O)NC3CCCc4ccccc43)ccc21 (stereo unspecified)	-0.2%	-29.7%	?	2.9%	1.9	0.6%
CCN(CC)C(=O)c1ccc2c(c1)C1C(Cl)C(Sc3ccccc3[N+](=O)[O-])CC1C(C(=O)O)N2 (stereo unspecified)	6.7µM*	?	7.94µM*	20µM*	-59.5*	11.2µM*
SMILES	PLK1 PBD block	JMJD2A Tudor	G9a inh	BAZ2B block	PI5P4K alpha inh	HP1b chromo inh
Cc1ccc(N2C(=O)NC(=O)/C(=C\c3cn(CC(=O)O)c4ccccc34)C2=O)cc1	26.7µM*	-9.2%	25.1µM*	?	-4.6	27.9%
CN1CCc2cc3c(cc2[C@@H]1O)OCO3	nt	nt	11.1%[21.5 µM]	nt	nt	nt
CC1CN=C(Nc2ccc(N(C)C)cc2)S1 (stereo unspecified)	-11.9%	39.8µM*	35.5µM*	?	nt	-33.6%
CC(C)n1c(N2CCN(S(=O)(=O)c3cccc([N+](=O)[O-])c3)CC2)nc2ccccc21	-2.6%	?	nt	-11.0%	1.7	19.7%
O=c1ccc2cc(O[C@H]3OC(CO)C(O)C(O)C3O)c(O)cc2o1 (stereo partly specified)	nt	nt	-18.1%[2.33 µM]	nt	nt	nt
Clc1ccc2c(c1)C(c1ccccc1Cl)=NCc1nnc(N3CCN(CCOc4ccccc4)CC3)n1-2	-1.6%	-30.8%	?	44.7µM*	4.8	-7.7%
Nc1ccc2nonc2c1[N+](=O)[O-]	18.9µM*	-12.1%	?	-22.6%	-28.1	40.1%
c1cncc(CNC2CCCC2)c1	-22.5%	?	7.7%[0.501 µM]	?	-0.6	39.0%
O=C1NC(=S)NC(=O)C1=Cc1cccc2cc3ccccc3cc12	0.752µM*	-21.1%	15.8µM*	31.6µM*	-70.2*	7.7%
O=C(O)C(O)(c1ccccc1)C1CCCC1 (stereo unspecified)	0.4%	1.3%	25.1µM*	?	0.4	46.1%
CC(C)(C)c1ccc(C(=O)NC(=S)Nn2cnnc2)cc1	?	-17.1%	31.6µM*	8.0%	2.7	-5.4%
COC(=O)c1c(NC(=O)C2CC=CCC2C(=O)O)sc2c1CCCCC2 (stereo unspecified)	?	-32.4%	nt	?	-3.7	?
CCN1C(=O)C(=C2C=C(C)OC(C)=C2)C(=O)N(CC)C1=S	0.4%	-7.7%	-17.0%	-24.7%	2.1	21.8%
CC1=CC(=C2C(=O)NC(=S)NC2=O)C=C(C(F)(F)F)N1Cc1ccccc1	-2.5%	-6.4%	79.4µM*	2.8%	-13.8	58.9%
CCN1C(=O)C(=Cc2ccc(C)s2)C(=O)N(CC)C1=S	0.532µM*	25.1µM*	35.5µM*	44.7µM*	-68.6*	39.8µM*
NS(=O)(=O)c1ccc(-c2ccc(C=C3C(=O)NC(=S)NC3=O)o2)cc1	nt	nt	2.51µM*	50.1µM*	nt	nt
O=C1NC(=O)N(c2ccccc2F)C(=O)/C1=C/c1cn(CC(=O)N2CCOCC2)c2ccccc12	4.74µM*	-0.4%	15.8µM*	-0.5%	-2.6	39.5%
CN1C(=O)C(=Cc2sc(=O)n(-c3ccccc3)c2N2CCCCC2)C(=O)N(C)C1=O	17.0%	-17.6%	50.1µM*	?	1.2	23.2%
CCOC(=O)C1CCN(/C=C2/C(=O)NC(=O)N(c3cccc(C)c3C)C2=O)CC1	-15.2%	-11.7%	nt	?	-0.4	28.1%
CCCCCCNC(=O)N[C@H](Cc1ccc(O)cc1)C(=O)NCCC[C@H]1CN2C(=NC[C@H]2CCC)N1CC1CCC1	nt	nt	0.3%[12.7 µM]	79.4µM*	nt	nt
